# High-throughput results as filed in PubChem.
# An excerpt weighted towards active compounds, which were near 4% of everything screened.
# TROY NFkB inh = TROY signaling inhibition; inhibition, % at 10 µM; Q293 LMP1-TROYcd NF-kB luciferase reporter, 4 h; 360,000 tested, 0.98% active; AID 1347056;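 active means compounds whose plate-normalised and pattern-corrected inhibition of the luciferase reporter signal at the single screening dose is 50% or more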
# CF NFkB inh = inhibitors of cystic fibrosis induced NF-kB; AID 588850; inhibition, % at 5 µM; 360,000 tested, 0.86% active; KKLEB NF-kB-GFP reporter, PAF-induced, GFP fluorescence overnight;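 active means at least 50% inhibition at 5 µM, scaled per plate between neutral and stimulator controls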;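 further: PAF is a Pseudomonas aeruginosa culture filtrate used as stimulus; plate controls were PAF-stimulated DMSO wells for no effect and unstimulated DMSO wells for full effect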
# TWEAK-Fn14 inh = inhibitors of TWEAK-Fn14 interaction signaling | AID 1159606 | TWEAK-stimulated Fn14 reporter cells, luciferase luminescence, 8 h | 360,000 tested, 2% active | inhibition, % at 10 µM; in the data active means inhibition above about 50%
# HIF-2a block = blocks HIF-2a reporter activity; 360,000 tested, 0.72% active; 786-0 RCC cells HIF-2a reporter, luciferase luminescence, overnight; inhibition, % at 18.8 µM;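 active means inhibition of the luminescence signal of 40% or more relative to plate controls, in a single-dose primary screen at 18.75 µM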
# Peg3 prom inh = inhibitors of Peg3 promoter. HeLa PEG-Prom luciferase reporter, luminescence, overnight. inhibition, % at 20 µM. 360,000 tested, 1.7% active. AID 588405;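 active means inhibition of at least 50% at 20 µM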
# KKLEB cytotox = reduces viability of KKLEB cystic fibrosis airway cells. KKLEB CF airway cells viability, ATPlite luminescence, overnight; active compounds read low; cells stimulated with P. aeruginosa culture filtrate. activity change (cytotoxicity), % at 5 µM. 360,000 tested, 0.36% active. AID 602141;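 active means corrected activity change at or below -50% at 5 µM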
# Starred values were filed as active, the others as inactive; · = no result given.
SMILES,TROY NFkB inh,CF NFkB inh,TWEAK-Fn14 inh,HIF-2a block,Peg3 prom inh,KKLEB cytotox
O=c1c2ccccc2nc(/C=C/c2ccc(O)cc2)n1CCc1ccccc1,6,10,66*,-72,46,-4
Cc1ccc(CNC(=O)CCc2c(C)nc3ncnn3c2C)cc1,-13,-6,1,15,7,-7
O=C(NCc1ccc(S(=O)(=O)NC2CCCCC2)s1)c1ccccc1,1,-6,2,5,6,4
O=C(OCn1nnc2ccccc2c1=O)c1cccc(S(=O)(=O)N2CCOCC2)c1,7,3,-4,17,3,19
COc1ccc([C@@]2(C(C)C)ON(c3ccccc3C(F)(F)F)C2=O)cc1,-19,53*,9,7,62*,0
Cc1cc(N/N=C/c2ccc(O)cc2)nc(NS(=O)(=O)c2ccccc2)n1,16,-34,49,54*,10,20
CC(C)(C)c1ccc2c(c1)C(=O)c1ccccc1C2=O,52*,-15,41,-183,-196,-21
CCOC(=O)c1sc(=S)n(C)c1NC(=O)c1ccc(F)cc1,-13,-10,22,11,3,4
Cc1ccc(S(=O)(=O)NCC[C@@]2(C)C3CCC2(C)C(=O)C3)cc1 (stereo not given in full),-1,6,1,10,16,-5
CCSc1n[nH]c2nc3c(c(=O)n12)C1(CCCCC1)Cc1ccccc1-3,52*,11,-8,4,-15,-9
O=C(N/N=C/c1ccccn1)c1cc(C2CC2)nc2ccccc12,2,17,20,21,-3,-8
Cc1cccc(C(=O)Nc2ncc(CN3CCOCC3)s2)c1,-6,7,66*,-24,-1,0
CCC(=O)Nc1nnc(C)s1,·,-6,58*,0,8,12
CC1=NN(c2nc3ccccc3[nH]2)C(=O)C1Cc1ccccc1 (stereo not given),-54,51*,44,-104,-3,-52*
COc1ccc(/C=N/n2cnc3c([nH]c4ccc(C)cc43)c2=O)cc1CN1CCCC1,1,-8,8,13,77*,-3
O=C(c1cc(-c2cccc(O)c2)on1)N1CCN(C(c2ccccc2)c2ccccc2)CC1,30,29,36,-32,82*,-13
CC1CCN(c2ccc(NC(=O)c3ccc([N+](=O)[O-])o3)cc2)CC1,9,95*,42,53*,106*,-98*
COc1cccc2sc3ccc(C#CC4(O)CCCCC4)cc3c(=O)c12,77*,-35,35,-278,-162,-14
CCCS(=O)(=O)N1CCN(Cc2ccccc2[N+](=O)[O-])CC1,-11,5,-8,-5,10,4
Cc1ccc(C(C[N+](=O)[O-])c2c(-c3ccccc3O)[nH][nH]c2=O)cc1 (stereo not given),-26,28,10,-21,96*,-10
Cc1cccc(C(=O)N[C@H](C(=O)Nc2nnc(C3CC3)s2)C(C)C)c1,1,8,12,25,6,0
CN1CCN(C(=O)CCCN2C(=O)/C(=C/c3cccc(Br)c3)SC2=S)CC1,-3,2,5,22,17,8
Nc1ccc(Cn2ccc3c4c(N)nc(N)nc4ccc32)cc1,4,-48,-57,36,102*,18
Cc1ccccc1N1C(=O)c2cccc([N+](=O)[O-])c2C1=O,18,-2,-18,14,7,0
COc1ccc(N(CC(=O)Nc2cc(C)ccc2C)S(=O)(=O)c2c(C)nn(C)c2C)cc1,1,10,17,7,11,-1
SMILES,TROY NFkB inh,CF NFkB inh,TWEAK-Fn14 inh,HIF-2a block,Peg3 prom inh,KKLEB cytotox
Cc1ccc(-c2oc3ncnc(N)c3c2-c2ccc(C)cc2)cc1,-12,25,-65,-10,20,-8
CCOC(=O)/C=C(\C)Sc1cc(O)c2ccccc2c1O,31,88*,96*,0,38,-43
O=C(C1CC(=O)N(c2ccc3c(c2)OCCO3)C1)N1CCN(S(=O)(=O)c2ccccc2F)CC1 (stereo not given),49,8,83*,30,-22,7
O=C(O)c1ccc(N2C(=O)CSC2=S)cc1,37,31,68*,32,15,0
CC1(C)CC(=O)C2=C(C1)NC(=O)NC2c1ccccc1Cl (stereo not given),-10,3,18,13,-9,5
Cc1ccc(NC(=O)c2sc(Cl)nc2C)c(C)c1,-23,-3,-8,-12,-24,20
O=C(Nc1ccc(Br)cc1)c1ccc(F)c(S(=O)(=O)N2CCN(c3ccccn3)CC2)c1,33,20,53*,17,26,8
Cc1cc(C)n2nc(SCC(=O)N(CCC#N)c3ccc(F)cc3)nc2n1,-10,4,2,17,28,-19
Cc1ccc(S(=O)(=O)N(C)CC(=O)OCC(=O)NCCc2ccc(S(N)(=O)=O)cc2)cc1,11,-54,-2,14,2,6
CCCNC(=O)C1(C)CCCN(C(=O)c2ccc(F)c(Cl)c2)C1 (stereo not given),-4,-6,-1,4,-18,-1
CCc1nnc(NC(=O)c2ccc(S(=O)(=O)N3CCc4ccccc4C3)cc2)s1,5,-11,4,-2,4,-5
CNc1ccc(/C=C2\CSc3ccccc3C2=O)cc1[N+](=O)[O-],62*,26,83*,-113,-32,3
CCn1cnc2cc(NCc3nc4ccccc4n3C)ccc21,69*,16,86*,-101,-90,-3
Cc1csc2c(N3CCN(C(=O)NC(C)(C)C)CC3)ncnc12,-1,-14,-2,13,7,8
COc1cccc(OC)c1C(=O)Nc1nc(-c2ccccc2)cs1,20,-2,6,-12,-9,0
CC(C)Cn1c(N)c(C(=O)COC(=O)c2cnc(Cl)c(Cl)c2)c(=O)n(C)c1=O,41,8,0,8,74*,-16
CCc1cc(-c2[nH]ncc2-c2nc3ccccc3n2C)c(O)cc1O,15,24,-16,27,1,-20
c1ccc2c(C3=NNC(=NC4CC4)SC3)c[nH]c2c1,36,-10,78*,20,45,12
CC(=O)c1ccc(NC(=O)c2ccc(C)c(S(=O)(=O)N3CCOCC3)c2)cc1,-9,0,-6,-20,-25,3
Cc1noc(C)c1CC(=O)NC1CC(C)(C)Cc2c1cnn2-c1ccccc1 (stereo not given),-16,-7,12,13,1,16
